Source: the supplement of paper PMC10681739

Key:
[1] = target: T1, ETS1 (UniProt P14921); test: ETS1 binding intensity (PBM fluorescence), ETS1 alone (arbitrary fluorescence units); higher = stronger binding; details: ETS1 concentration 1 nM; RUNX1 concentration 0 nM
T1 sequence: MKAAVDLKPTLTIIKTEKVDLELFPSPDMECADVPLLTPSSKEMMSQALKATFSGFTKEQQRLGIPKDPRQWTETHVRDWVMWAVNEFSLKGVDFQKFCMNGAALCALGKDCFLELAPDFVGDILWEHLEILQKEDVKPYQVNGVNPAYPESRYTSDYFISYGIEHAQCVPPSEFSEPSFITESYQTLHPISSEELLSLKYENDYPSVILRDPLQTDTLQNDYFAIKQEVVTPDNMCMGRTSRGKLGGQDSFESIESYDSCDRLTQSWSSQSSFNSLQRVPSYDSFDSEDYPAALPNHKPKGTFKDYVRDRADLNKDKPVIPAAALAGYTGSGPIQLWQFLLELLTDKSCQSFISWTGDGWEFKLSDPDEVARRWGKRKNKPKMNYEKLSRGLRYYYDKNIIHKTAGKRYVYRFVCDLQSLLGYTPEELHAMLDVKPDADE

[2] = target: RUNX1 (UniProt Q01196); test: RUNX1 binding intensity (PBM fluorescence), RUNX1 alone (arbitrary fluorescence units); higher = stronger binding; details: RUNX1 concentration 2 nM; ETS1 concentration 0 nM
RUNX1, sequence (Q01196 whole entry): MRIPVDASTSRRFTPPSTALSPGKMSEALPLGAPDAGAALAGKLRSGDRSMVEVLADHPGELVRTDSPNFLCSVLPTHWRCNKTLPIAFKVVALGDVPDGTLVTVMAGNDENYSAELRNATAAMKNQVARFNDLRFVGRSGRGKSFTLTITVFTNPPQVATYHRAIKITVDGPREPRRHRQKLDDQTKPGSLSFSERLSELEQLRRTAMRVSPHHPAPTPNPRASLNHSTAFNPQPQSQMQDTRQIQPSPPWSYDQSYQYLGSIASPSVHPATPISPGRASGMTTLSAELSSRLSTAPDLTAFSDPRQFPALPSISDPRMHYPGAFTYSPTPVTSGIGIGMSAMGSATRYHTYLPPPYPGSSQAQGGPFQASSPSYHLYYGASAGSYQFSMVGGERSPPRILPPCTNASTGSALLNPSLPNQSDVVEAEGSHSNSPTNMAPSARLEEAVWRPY
Description: (§1)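 Cooperative gcPBM on 36-bp genomic probes with neighbouring ETS1 and RUNX1 sites. Recombinant human RUNX1 (2 nM) was incubated alone or with ETS1 (25 nM) and detected with anti-RUNX1 antibody plus Alexa488 secondary. Values are medians over 4 replicate spots; the RUNX1+ETS1 data were normalised to the RUNX1-only data. The probes sit in constant array flanks that are not printed.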

[3] = target: T1, ETS1; test: ETS1 binding intensity (PBM fluorescence) in presence of RUNX1, normalised to ETS1-only experiment (arbitrary fluorescence units); higher = stronger binding; details: ETS1 concentration 1 nM; RUNX1 concentration 25 nM
[4] = target: RUNX1 (UniProt Q01196); test: RUNX1 binding intensity (PBM fluorescence) in presence of ETS1, normalised to RUNX1-only experiment (arbitrary fluorescence units); higher = stronger binding; details: RUNX1 concentration 2 nM; ETS1 concentration 25 nM
Description: as §1
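Throughout, for RUNX1 binding intensity (PBM fluorescence) in presence of ETS1, normalised to RUNX1-only experiment: Full-length recombinant human ETS1 or RUNX1 bound to double-stranded 36-bp genomic probes on microarrays, detected by protein-specific primary antibody and Alexa488 secondary, spot fluorescence as median of four replicate spots.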
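Throughout, for RUNX1 binding intensity (PBM fluorescence), RUNX1 alone: Full-length recombinant human RUNX1 bound to double-stranded 36-bp genomic probes on a high-density microarray, scored as Alexa488 fluorescence per spot via anti-RUNX1 antibody, median of four replicate spots.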

Sequence	ETS1 binding intensity [1]	RUNX1 binding intensity [2]	ETS1 binding intensity [3]	RUNX1 binding intensity [4]
CTACAGGAAGTTCGAACTGGGCGGAGCCCACCGCAG	1320	658	1950	1120
TGGCGGGAGAACTTCCCCCTGTGCGGTCGCGACGTG	444	738	533	943
CTGTTTCCTGCCTTTGCTGTCTGTGACCGCATCAGT	478	1310	1490	2840
CACCTGCGGAAGTCACAGGGAAGCCACAGAGAGATG	849	766	1160	1080
AGATTAGATGCAGGATGTGGTATACAAAGGCACGTT	2530	823	7140	1820
CCAGACCCGGCGGAACTACCGTGCCCACAAGGCAGC	396	876	564	894
ACACTGAGCTGAACGGAAATGTGGTTCTCACCTCAT	2670	774	3100	1140
TAAGAAAAACAGTCATCCTGCGGTTTCCATTTGTGA	351	6290	1080	5090
ACCCCAAGCCCAGGATGTGGTTTGGCCACTATTGAG	727	859	4450	2030
ATCACAAGCAGAGGATGTGGTTAGTGTTTCGTTCCA	804	995	5580	2160
ACAGAGCAGGAAGCAGCCCTCACCACAGATGAAGCA	686	760	1210	1360
TTCTATCCTGCCTTGCATGTCTTTAACCACACTGAG	396	1800	489	1720
TTAGATGTGCCTACATCCTGACCTCAAAAACCTCTG	561	791	767	957
TCACTCTAACAGGATATTGTGGTTAACTATGTTGCC	2460	2580	17400	14800
TCCCACATCCTGTGCTCGTGCAGTGGTTAGGCTCAA	562	793	608	2490
GTAAACTAGCTCTTCCGGTCTGTGGCCCTCACAGGA	2840	824	3250	1500
AGGCCGTGCAGGAAATGAGACCCACAGCCACGTCAC	1800	789	2180	977
TCTGTCGCACATCCGGTGTGAGCTGCGGGGCGGTGG	7930	753	10600	1640
AAAGTAGGTCCGGTCCGCGGGTGCGGTCGGGCATGC	427	686	545	878
GCTGTCCGTTTCCGAGATGTTAATGCGGGATCTTGC	473	920	402	988

Sequence	ETS1 binding intensity [1]	RUNX1 binding intensity [2]	ETS1 binding intensity [3]	RUNX1 binding intensity [4]
ACGTCTGTTTCCTGTGATTGAAACCGCAAGAAGAAG	783	4510	2250	18500
TTTGTGCCCCAACTTCCTCTGTGGCTTTTGGGTGGG	650	898	969	1480
GACAAAGAGGAAGTCCCCAAAAACCACAATAACAGT	910	1570	4080	3900
AGGAGCCGGAAGTCCCGCCCACGCACCCCCCGCAGG	5260	857	8270	1770
GCAGAACCAGAAACAGGATGTGGGTTCCCCTTTAAG	7390	826	18900	4550
CCGGGCTGCGGAAGGCGGGAACTCTGCGGTTCGCGG	484	861	2650	1090
GACATCCAGGAAGTGGTGAGAAACCACGTGTGTGTT	1630	747	4150	3070
GTGAATGAGGGGGAAGGAAGTGGTTTGGAAAAATAC	1890	949	2790	962
TGTCTTCAGGAAGTGTAGCAGGTGTTGAGGTCAAGC	900	703	998	914
AACAGTCACATCCGGGGCCGAGAGGAACCGCGAACG	1100	894	2080	1740
ACAGATACAGCCTCAGGAAGTGGTTTTGTATCTCTG	3200	682	6160	1070
CAGGTTGTTGAGGATGTGGAGAAACCGCAACCTCGT	581	3670	7360	6690
TAGGCAGGCAGGATGTGCCTATAAGCCACATGAATG	1930	726	2240	962
TCATAAGGAAGTGGAGTGTAGTAACCACAGGCCCCG	417	829	1100	1340
TCACCTCATCACAGGAAACCGCGAGCACCTCCTCCT	2180	1610	5440	1770
AGATTTTGTCTTCCTGTTGTGGCAACATCTGTAGAA	521	1210	406	1520
TGGGGCTAGGCTTCCGGGGCTCTGCGGTCCTCGGCC	481	662	623	1180
ATACTGAGTCATTTCCTGTGGTGTTATTGTGTTGTA	1760	993	2500	1570
CCACGGCTGGCTTCCTGTGTGGTTGGCACGCCTTAC	951	772	1210	1620
